Bioassay records as filed in PubChem BioAssay.
Giardia FBPA inh-1 = inhibitors of Giardia lamblia fructose-1,6-bisphosphate aldolase. A8B2U2. purified Giardia FBPA. Potency, µM (highest dose often 59.6 µM), usual class: inhibitors. 0.71% of 290,000 active. AID 2451; note: nearly all actives have a fitted effect of over 55% in size
Target sequence (A8B2U2 whole entry, looked up): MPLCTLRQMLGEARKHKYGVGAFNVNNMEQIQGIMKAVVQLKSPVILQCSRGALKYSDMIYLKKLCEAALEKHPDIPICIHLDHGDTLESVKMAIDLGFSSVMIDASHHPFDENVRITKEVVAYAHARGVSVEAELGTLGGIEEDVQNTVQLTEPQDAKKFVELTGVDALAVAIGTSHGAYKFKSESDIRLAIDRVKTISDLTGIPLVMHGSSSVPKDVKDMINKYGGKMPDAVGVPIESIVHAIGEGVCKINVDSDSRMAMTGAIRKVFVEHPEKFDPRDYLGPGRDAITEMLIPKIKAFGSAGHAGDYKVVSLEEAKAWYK
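Giardia FBPA (40 nM reagent) was preincubated 10 min at RT with compound (up to 57.5 uM final), then substrate plus GAPDH/TPI/NAD/arsenate coupling system with diaphorase/resazurin was added; resorufin fluorescence (525/598 nm) was read after 20 min.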
FMDV inh = antivirals against foot and mouth disease virus; Potency, µM (titrated, usually from 57.9 µM), most hits filed as inhibitors; 1.2% of 410,000 active; FMDV antiviral cell-based qHTS; calls by dose curve; tested in HEK293T cells; note: read-out not given here; nearly all actives have a fitted effect of over 45% in size
HCV inhibitor = inhibitors of hepatitis C virus infection | Huh7.5.1 HCVcc-Cre infection, luciferase reporter, 44 h | Potency, µM (titrated, usually from 41.8 µM), actives largely listed as inhibitors | 3.4% of 340,000 active
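Infectious HCVcc-Cre (~0.5 moi) was added to cells just after compound, with cells seeded 4 h earlier at 1,000 per well. Luciferase activity after 44 h culture reported infection; substrate was incubated 15 min at room temperature before reading.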
Vaccinia mCherry = inhibitors of vaccinia virus infection (mCherry reporter signal); Vaccinia virus mCherry reporter infection, fluorescence; Potency, µM (doses to about 36.5 µM), actives largely listed as inhibitors; 0.63% of 310,000 active; calls by dose curve; tested in A549 cells; note: nearly all actives have a fitted effect of over 35% in size
HCMV antiviral = human cytomegalovirus inhibition; HFF cells, HCMV-luciferase reporter, 72 h; stronger effect = lower value; activity change, negative = inhibition, % at 57.5 µM; 4.5% of 410,000 active; in the data active = activity change below about -60%; inconclusive = no clear call, values can overlap the other calls; inactive = above about -39%
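Human foreskin fibroblasts infected with luciferase-reporter HCMV at MOI 1 PFU/cell, compounds at two doses. Luciferase measured 72 h post infection; normalized to buffer-only basal and Salinomycin (10uM) controls.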
VACV Venus inh = inhibitors of vaccinia virus (Venus reporter). Vaccinia virus Venus reporter expression, fluorescence. Potency, µM (doses to about 36.5 µM), usual class: inhibitors. 0.46% of 330,000 active. AID 720580; calls by dose curve; tested in A549 cells; note: nearly all actives have a fitted effect of over 30% in size
Giardia growth = blocks growth of Giardia lamblia trophozoites. shares compounds with Giardia FBPA inh-1. 5% of 1,500 active. Giardia lamblia trophozoite growth inhibition. Potency, µM (titrated, usually from 57.5 µM), actives largely listed as inhibitors;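 note: trophozoites exposed to compound for 48 h at 37 °C; nearly all actives have a fitted effect of over 70% in size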
Mammalian tox = mammalian cytotoxicity of Giardia aldolase inhibitor hits | shares compounds with Giardia FBPA inh-1 | mammalian cell viability counter-screen, qHTS | Potency, µM (top dose mostly 57.5 µM), hits mostly inhibitors | 4% of 1,500 active | AID 2786;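 note: Chinese hamster ovary cells used as mammalian cytotoxicity surrogate; viability measured as cellular ATP by luminescence; compound exposure lasted 48 h before reading; nearly all actives have a fitted effect of over 60% in size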
Giardia FBPA inh-2 = confirmation of Giardia fructose-bisphosphate aldolase inhibitors. Potency, µM (highest dose often 57.5 µM), hits mostly inhibitors. 5% of 1,500 active. shares compounds with Giardia FBPA inh-1. purified Giardia aldolase enzyme activity, qHTS; note: nearly all actives have a fitted effect of over 45% in size
Rabbit aldolase = blocks rabbit muscle aldolase in Giardia aldolase selectivity test; 4% of 1,500 active; Rabbit muscle FBPA enzyme inhibition, selectivity counter-screen; Potency, µM (highest dose often 57.5 µM), most hits filed as inhibitors; shares compounds with Giardia FBPA inh-1; note: nearly all actives have a fitted effect of over 60% in size
Target sequence (P00883 whole entry, looked up): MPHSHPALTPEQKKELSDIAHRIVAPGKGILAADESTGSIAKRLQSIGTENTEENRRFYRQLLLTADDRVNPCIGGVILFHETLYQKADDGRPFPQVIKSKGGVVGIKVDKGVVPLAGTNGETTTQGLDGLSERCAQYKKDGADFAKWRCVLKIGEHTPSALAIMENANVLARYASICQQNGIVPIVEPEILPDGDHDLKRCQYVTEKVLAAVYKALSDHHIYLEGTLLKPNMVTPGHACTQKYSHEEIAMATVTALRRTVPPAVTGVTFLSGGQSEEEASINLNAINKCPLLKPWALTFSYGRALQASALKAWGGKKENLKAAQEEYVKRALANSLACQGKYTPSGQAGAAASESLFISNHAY
GAPDH counter = counter-screen for Giardia aldolase inhibitors: GAPDH coupling enzyme; 6% of 1,500 active; Potency, µM (doses to about 57.5 µM), actives largely listed as inhibitors; shares compounds with Giardia FBPA inh-1; GAPDH coupling enzyme counterscreen, biochemical, qHTS; note: nearly all actives have a fitted effect of over 55% in size
HCV inh confirm = confirmation of hepatitis C virus inhibitors; shares compounds with HCV inhibitor; HCVcc-Cre infectious virus cell assay, luciferase, inhibition; Potency, µM (highest dose often 41.8 µM), actives largely listed as inhibitors; 78% of 640 active; note: nearly all actives have a fitted effect of over 80% in size
HCV host tox = host cell cytotoxicity counter-screen for HCV inhibitors; shares compounds with HCV inhibitor; 22% of 640 active; Potency, µM (highest dose often 41.8 µM), actives largely listed as inhibitors; AID 720576; HCV host cell line cytotoxicity counterscreen;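 note: 44 h compound exposure; nearly all actives have a fitted effect of over 55% in size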
Each line names hits and unclear results; the compound was inactive in the other large screens (follow-up assays come after a bar, where shown); [ ] = dose if it differs, or a comment. The list is not random: actives were taken first. Their share in the collection is about 7.5%. Unless noted, calls come from the whole dose curve; as a rule, active = well fitted curve in the direction sought with a large enough effect; inconclusive = small, poorly fitted or top-dose-only effect, or another doubt; inactive = no such curve, though single readings can be large; an effect the other way counts as inactive or inconclusive.

COc1cc(OC)c(NC(=O)C(=O)CC(=O)c2ccc(C)cc2C)cc1Cl	HCV inhibitor 3.5µM, Vaccinia mCherry inconclusive | HCV inh confirm 14µM | HCV host tox inactive
NC(=S)c1cn(C2OC(CO)C(O)C2O)c2ncnc(N)c12 (centres undefined)	Giardia FBPA inh-1 14µM, FMDV inh inconclusive, HCV inhibitor 0.28µM, HCMV antiviral -99 (no result: Vaccinia mCherry, VACV Venus inh) | Giardia growth inactive | Mammalian tox inconclusive | Giardia FBPA inh-2 inactive | Rabbit aldolase inactive | GAPDH counter inactive | HCV inh confirm 0.44µM | HCV host tox 0.44µM
Cc1ccc(C(C)NC(=O)c2ccco2)cc1 (centres undefined)	HCV inhibitor 6.3µM (no result: Vaccinia mCherry, VACV Venus inh) | HCV inh confirm inactive | HCV host tox inactive
COc1ccc(-c2onc(C)c2C)cc1S(=O)(=O)NCc1ccc(Br)cc1	VACV Venus inh inconclusive (no result: Giardia FBPA inh-1, HCV inhibitor)
Cc1ccccc1C(=O)Nc1ccnn1C1CCN(Cc2ccccn2)CC1	none (no result: Giardia FBPA inh-1)
CCc1cc2c(=O)c(-c3ccc(F)cc3)c(C)oc2cc1OCC(=O)O	none
CCOC(=O)N1CCN(C(=O)c2c(C)nn(-c3cccc(C)c3)c2-n2cccc2)CC1	none (no result: Giardia FBPA inh-1, HCV inhibitor)
CCOc1ccc(NC(=O)CN(C)Cc2cc(=O)n3c(-c4ccccc4)csc3n2)cc1OCC	HCV inhibitor 6.3µM | HCV inh confirm inconclusive | HCV host tox inactive
Cc1ccccc1C(=O)Nc1nnc(-c2cccnc2)o1	Giardia FBPA inh-1 16µM | Giardia growth inconclusive | Mammalian tox inactive | Giardia FBPA inh-2 inactive | Rabbit aldolase inactive | GAPDH counter inactive
COc1ccc(C(=O)Nc2ccc(Cl)cc2F)cc1S(=O)(=O)N1CCCC1	HCV inhibitor inconclusive, HCMV antiviral inconclusive (no result: Giardia FBPA inh-1, Vaccinia mCherry, VACV Venus inh)
C/C(=N\Nc1ccc2nncn2n1)c1ccccn1	Giardia FBPA inh-1 7.9µM, HCV inhibitor 2µM, Vaccinia mCherry inconclusive, HCMV antiviral -96, VACV Venus inh inconclusive | Giardia growth inconclusive | Mammalian tox inconclusive | Giardia FBPA inh-2 inactive | Rabbit aldolase inactive | GAPDH counter inconclusive | HCV inh confirm 5.6µM | HCV host tox inconclusive
O=C(Nc1ccccc1C(=O)Nc1ccc(Br)cn1)c1cccc([N+](=O)[O-])c1	none (no result: Vaccinia mCherry, VACV Venus inh)
Cc1ccccc1NC(=S)NCCC(c1ccccc1)c1ccccc1	none
CC(C)(C)NNC(=S)Nc1ccc(S(=O)(=O)N2CCOCC2)cc1	Giardia FBPA inh-1 22µM | Giardia growth inactive[10.4 µM] | Mammalian tox inactive | Giardia FBPA inh-2 inactive | Rabbit aldolase inactive | GAPDH counter inactive
Cc1ccc(NC(=O)c2cc(S(=O)(=O)N3CCC(C)CC3)cn2C)cc1Cl	HCMV antiviral inconclusive (no result: Giardia FBPA inh-1, HCV inhibitor)
O=C(NC(c1ccc(Cl)cc1)c1ccsc1)C1CCN(Cc2cccc(Cl)c2)CC1 (centres undefined)	FMDV inh inconclusive (no result: Giardia FBPA inh-1, HCV inhibitor)
N=c1c(C(=O)NCc2ccco2)cc2c(=O)n3ccccc3nc2n1Cc1ccccc1	HCV inhibitor 3.2µM (no result: Vaccinia mCherry) | HCV inh confirm 3.5µM | HCV host tox inconclusive
CC1=Nc2nc(N3CCCCCC3)c(C#N)c3c4c(nc(c23)N1)N(c1ccc2ccccc2c1)C(=O)C4	none (no result: Giardia FBPA inh-1, Vaccinia mCherry, HCMV antiviral, VACV Venus inh)
CCN(CC)CC(=O)Nc1cc(N(C)C)nc2ccccc12	Giardia FBPA inh-1 5.6µM | Giardia growth inconclusive | Mammalian tox inactive | Giardia FBPA inh-2 inactive | Rabbit aldolase inactive | GAPDH counter inactive
CC(NC(=O)c1cc2c(=O)n3ccccc3nc2n(CC2CCCO2)c1=N)c1ccccc1 (centres undefined)	HCV inhibitor 2.2µM | HCV inh confirm 11µM | HCV host tox inactive
O=[N+]([O-])c1cc2c(cc1[N+](=O)[O-])OCCOCCOCCOCCO2	HCV inhibitor 6.3µM (no result: Vaccinia mCherry, VACV Venus inh) | HCV inh confirm inconclusive | HCV host tox inactive
COc1ccccc1C1CCN(Cc2ccc(Cl)cc2Cl)CC1	none
Cc1cccc(NC(=O)CSc2nc3nc4c(cc3c(=O)n2-c2ccccc2)CCCC4)c1	HCV inhibitor inconclusive
Cc1ccc(N2CCN(c3ccc(NCc4nc5ccccc5n4C)cc3)CC2)cc1	HCV inhibitor inconclusive
COC(=O)c1cn(C(=O)OC)c2ccccc12	HCV inhibitor 5.6µM | HCV inh confirm inconclusive | HCV host tox inactive
O=[N+]([O-])c1ccccc1C1Nc2cccc3cccc(c23)N1	Giardia FBPA inh-1 inconclusive | Giardia growth 10µM | Mammalian tox inactive | Giardia FBPA inh-2 inconclusive | Rabbit aldolase inactive | GAPDH counter inconclusive
COc1ccc(OC)c(NC(=O)c2nnn(Cc3ccccc3C)c2N)c1	HCV inhibitor 7.1µM (no result: Vaccinia mCherry, VACV Venus inh) | HCV inh confirm 22µM | HCV host tox inactive
COc1cc(CC(=O)Nc2nccs2)cc(OC)c1OC	FMDV inh inconclusive (no result: Vaccinia mCherry, VACV Venus inh)
Cc1ccccc1-c1nc(CN2CCC(C(=O)NCCCN3CC(C)CC(C)C3)CC2)c(C)o1 (centres undefined)	HCV inhibitor 1.3µM (no result: Vaccinia mCherry, VACV Venus inh) | HCV inh confirm 1.4µM | HCV host tox inconclusive
COc1ccc(O)c(C(=O)c2cnn(C(=O)c3cc(C)oc3C)c2)c1	none (no result: Vaccinia mCherry)
COc1cc(/C=N/n2nnnc2Nc2ccccc2)cc(OC)c1OC	HCV inhibitor inconclusive (no result: HCMV antiviral) | HCV inh confirm inconclusive | HCV host tox inactive
